Test [1] in a line: qHTS assay to identify small molecule agonists of the peroxisome proliferator-activated receptor delta (PPARd) signaling pathway - cell viability counter screen (AID 743211). Further: nearly all actives have a fitted effect of over 55% in size. Further: potency means the concentration at half of the fitted maximal effect. An outline of the steps:
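Viability was measured as CellTiter-Glo luminescence (30 min, room temperature) in the same wells as the beta-lactamase readout. GeneBLAzer PPARd UAS-bla HEK293H cells received compound after 5 h plating and were incubated 17 h at 37 C.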
Background: qHTS replaces the single test concentration by a dilution series.

Test [2] can be described thus: qHTS assay to identify small molecule antagonists of the peroxisome proliferator-activated receptor delta (PPARd) signaling pathway - cell viability counter screen (AID 743213). Further: nearly all actives have a fitted effect of over 50% in size. Further: potency means the concentration at half of the fitted maximal effect. An outline of the steps: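 CellTiter-Glo was added to PPARd-bla HEK293H wells following 17 h compound treatment in the presence of 300 nM L165041. Luminescence was recorded after 30 min at room temperature.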

Test [3] addresses Vitamin D3 receptor (Homo sapiens) (UniProt P11473). Put plainly: qHTS assay to identify small molecule agonists of the vitamin D receptor (VDR) signaling pathway (AID 743222; calls by dose curve). In short, it runs like this:
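Following 4 h attachment at 37C, VDR-bla cells (2,000 per well) received DMSO-dissolved compounds or controls. After 16 h incubation, LiveBLAzer B/G FRET substrate was added and fluorescence read 2 h later at room temperature.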

Test [4] has the same target. Description: qHTS assay to identify small molecule antagonists of the vitamin D receptor (VDR) signaling pathway (AID 743223; active means well fitted inhibition curve with a large enough effect in the signal ratio in the repeat runs, not every such curve was filed as active; the % refers to the signal ratio). An outline of the steps:
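Antagonist mode: compound added to VDR-bla cells alongside agonist 1alpha,25-dihydroxyvitamin D3 (3 nM final), incubation 16 h at 37C. Read-out is LiveBLAzer FRET fluorescence, 2 h at room temperature.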

Test [5] can be described thus: qHTS assay to identify small molecule agonists of the vitamin D receptor (VDR) signaling pathway - cell viability counter screen (AID 743224). Further: series mostly up to about 63 µM; nearly all actives have a fitted effect of over 50% in size. In short, it runs like this: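 In parallel with the bla FRET readout, cytotoxicity toward VDR-bla cells after 16 h compound exposure was assessed by CellTiter-Glo, with luminescence recorded after a 30 min room-temperature incubation.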

Test [6] can be described thus: qHTS assay to identify small molecule antagonists of the vitamin D receptor (VDR) signaling pathway - cell viability counter screen (AID 743225). Further: nearly all actives have a fitted effect of over 50% in size. Further: potency means the concentration at half of the fitted maximal effect. An outline of the steps: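 Cytotoxicity counter screen read by CellTiter-Glo luminescence (30 min, room temperature) in the same wells as the VDR-bla antagonist readout. HEK 293T VDR-UAS-bla cells had 16 h at 37C with compound and 3 nM (final) 1-alpha,25-dihydroxyvitamin D3, then 2 h with FRET substrate.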

A short description of test [7]: qHTS assay to identify small molecule agonists of the NFkB signaling pathway (AID 1159509; active means well fitted curve in the direction sought with a large enough effect in the signal ratio in the repeat runs, not every such curve was filed as active; the % refers to the signal ratio; further: series mostly up to about 61 µM). In short, it runs like this:
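Agonist activity was read as beta-lactamase-driven FRET change (460 and 530 nm emission, 405 nm excitation) following 1.5 hr substrate loading at room temperature. Beforehand, ME-180 NFkB-bla reporter cells were treated with compounds for 5 hr at 37 C.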

Test [8] is described as follows: qHTS assay to identify small molecule agonists of the NFkB signaling pathway - cell viability counter screen (AID 1159515; calls by dose curve; further: series mostly up to about 61 µM; nearly all actives have a fitted effect of over 55% in size). An outline of the steps:
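Plate 2,000 NFkB-bla ME-180 cells/well; incubate overnight. Add compounds, 5 hr at 37 C. Add FRET substrate, 1.5 hr RT. Add CellTiter-Glo, 30 min RT; read luminescence.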

Test [9] can be described thus: qHTS assay to identify small molecule agonists of the endoplasmic reticulum stress response signaling pathway (AID 1159516; active means well fitted activation curve with a large enough effect in the signal ratio in the repeat runs, not every such curve was filed as active; the % refers to the signal ratio). In short, it runs like this:
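Beta-lactamase expression from the ER stress response element in HeLa reporter cells is quantified with the LiveBLAzer B/G FRET substrate, read at 405 nm excitation after 2 hr at room temperature, following 5 hr compound treatment at 37 C.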

Test [10] deals with Nuclear receptor ROR-gamma (Homo sapiens) (UniProt P51449). Put plainly: qHTS assay to identify small molecule antagonists of the retinoid-related orphan receptor gamma (ROR-gamma) signaling pathway (AID 1159521; further: nearly all actives have a fitted effect of over 50% in size; further: potency means the concentration at half of the fitted maximal effect). An outline of the steps:
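Antagonist read-out: drop in luminescence (ONE-Glo) from an RORE-LUC reporter in CHO cells with doxycycline-inducible ROR-gamma; 2 hr compound pretreatment, 1 uM doxycycline, 16 hr incubation at 37 C.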

A short description of test [11]: qHTS assay to identify small molecule agonists of the AP-1 signaling pathway - cell viability counter screen (AID 1159525; calls by dose curve; further: nearly all actives have a fitted effect of over 55% in size). An outline of the steps: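 Intracellular ATP by Cell Titer Glo luminescence (30 min, RT) in the same ME-180 AP-1-bla wells after the 5 h compound exposure at 37 °C. Normalised to tetra n-octyl ammonium bromide and DMSO controls.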
Test [12] can be described thus: qHTS assay to identify small molecule agonists of the AP-1 signaling pathway (AID 1159526; calls by dose curve).
Test [13] can be described thus: qHTS assay to identify small molecule antagonists of the farnesoid-X-receptor (FXR) signaling pathway - cell viability counter screen (AID 743221; active means well fitted cell-killing curve with a large enough effect in the repeat runs, not every such curve was filed as active; further: nearly all actives have a fitted effect of over 50% in size; further: potency means the concentration at half of the fitted maximal effect). An outline of the steps: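 Cytotoxicity counter screen run in the FXR-bla reporter wells: HEK 293T cells exposed to compound with 50 uM (final) chenodeoxycholic acid for 16 h, 37 C, then viability measured by CellTiter-Glo luminescence after 30 min, room temperature.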

Test [14] in a line: qHTS assay to identify small molecule agonists of the farnesoid-X-receptor (FXR) signaling pathway - cell viability counter screen (AID 743218). Further: nearly all actives have a fitted effect of over 45% in size. Further: potency means the concentration at half of the fitted maximal effect. An outline of the steps: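 Readout: CellTiter-Glo luminescence, 30 min RT, multiplexed after the FXR-bla FRET reading. HEK 293T FXR-UAS-bla cells received compound 5 h post-plating and were incubated 16 h at 37 C.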
Test [15] is described as follows: qHTS assay to identify small molecule antagonists of the retinoid-related orphan receptor gamma (ROR-gamma) signaling pathway - cell viability counter screen (AID 1159520). Further: nearly all actives have a fitted effect of over 50% in size. In short, it runs like this:
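Cytotoxicity was read from cellular ATP (CellTiter-Glo luminescence) after 16 hr at 37 C with 1 uM doxycycline induction. The inducer was added 2 hr after compound transfer to Tet-on ROR gamma CHO cells.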

Test [16] has as its target Peroxisome proliferator-activated receptor delta (Homo sapiens) (UniProt Q03181). Put plainly: qHTS assay to identify small molecule antagonists of the peroxisome proliferator-activated receptor delta (PPARd) signaling pathway (AID 743215; active means well fitted inhibition curve with a large enough effect in the signal ratio in the repeat runs, not every such curve was filed as active; the % refers to the signal ratio;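 further: cells stimulated with agonist L165041 at 300 nM final during compound exposure; series mostly up to about 62 µM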). In short, it runs like this:
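Fluorescence from cleaved LiveBLAzer B/G FRET substrate (2 h, room temperature) reports PPARd-driven beta-lactamase in HEK293H UAS-bla cells. Cells had been treated 17 h at 37 C with compound plus 300 nM final L165041.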

Test [17] deals with Bile acid receptor (Homo sapiens) (UniProt Q96RI1). Put plainly: qHTS assay to identify small molecule agonists of the farnesoid-X-receptor (FXR) signaling pathway (AID 743220; active means well fitted activation curve with a large enough effect in the signal ratio in the repeat runs, not every such curve was filed as active; the % refers to the signal ratio). An outline of the steps:
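FXR-UAS-bla HEK 293T cells carrying a UAS-driven beta-lactamase reporter were plated for 5 h at 37C/5% CO2, then exposed to DMSO-dissolved Tox21 10K compounds for 16 h at 37C. A LiveBLAzer B/G FRET substrate was loaded for 2 h at room temperature before fluorescence reading.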

Test [18] addresses Peroxisome proliferator-activated receptor delta (Homo sapiens) (UniProt Q03181). Description: qHTS assay to identify small molecule agonists of the peroxisome proliferator-activated receptor delta (PPARd) signaling pathway (AID 743212; calls by dose curve). In short, it runs like this: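 Beta-lactamase reporter readout: a ratiometric FRET signal from the LiveBLAzer substrate after 2 h at room temperature. Compound exposure at 37 °C in PPARδ-bla HEK293H cells driven by an upstream activator sequence.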

The target of test [19] is Bile acid receptor (Homo sapiens) (UniProt Q96RI1). Put plainly: qHTS assay to identify small molecule antagonists of the farnesoid-X-receptor (FXR) signaling pathway (AID 743217; active means well fitted inhibition curve with a large enough effect in the signal ratio in the repeat runs, not every such curve was filed as active; the % refers to the signal ratio). In short, it runs like this: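 FRET fluorescence after 2 h room-temperature LiveBLAzer loading gives the readout. Prior step: FXR-bla HEK 293T cells, seeded and incubated 5 h, received test compounds plus 50 uM final CDCA for 16 h at 37 °C.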
Sequence of Bile acid receptor (Homo sapiens) (Q96RI1 whole entry, looked up): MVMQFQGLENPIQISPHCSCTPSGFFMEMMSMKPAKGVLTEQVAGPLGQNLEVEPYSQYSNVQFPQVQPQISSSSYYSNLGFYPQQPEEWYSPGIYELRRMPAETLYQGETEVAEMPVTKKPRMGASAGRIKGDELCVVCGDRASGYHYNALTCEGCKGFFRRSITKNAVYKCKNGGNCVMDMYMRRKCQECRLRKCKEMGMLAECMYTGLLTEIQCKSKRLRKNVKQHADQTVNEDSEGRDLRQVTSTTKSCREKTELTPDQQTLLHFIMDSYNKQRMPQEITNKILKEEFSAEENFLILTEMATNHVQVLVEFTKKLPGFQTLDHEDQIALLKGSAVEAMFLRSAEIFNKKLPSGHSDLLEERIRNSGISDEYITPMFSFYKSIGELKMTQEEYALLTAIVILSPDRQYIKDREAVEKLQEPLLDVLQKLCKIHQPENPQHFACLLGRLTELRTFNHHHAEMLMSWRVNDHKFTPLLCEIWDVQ

A short description of test [20]: qHTS assay to identify small molecule agonists of the endoplasmic reticulum stress response signaling pathway - cell viability counter screen (AID 1159517; calls by dose curve). In short, it runs like this:
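ESRE-bla HeLa cells (1,500/well) were plated overnight at 37 C and exposed to compounds for 5 hr. After the 2 hr beta-lactamase substrate read, CellTiter-Glo went into the same wells, and luminescence was read after 30 min at room temperature.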

Structures are written as SMILES. Inconclusive results are not listed. Active and inactive are the calls of the source. Unless noted, the call rests on the fitted dose curve; in most records, active means well fitted curve in the direction sought with a large enough effect in the repeat runs; inconclusive means weak or mixed curves; inactive means no such curve, though single readings can be large; an effect the other way counts as inactive or inconclusive.

Sequence of Peroxisome proliferator-activated receptor delta (Homo sapiens) (Q03181 whole entry, looked up): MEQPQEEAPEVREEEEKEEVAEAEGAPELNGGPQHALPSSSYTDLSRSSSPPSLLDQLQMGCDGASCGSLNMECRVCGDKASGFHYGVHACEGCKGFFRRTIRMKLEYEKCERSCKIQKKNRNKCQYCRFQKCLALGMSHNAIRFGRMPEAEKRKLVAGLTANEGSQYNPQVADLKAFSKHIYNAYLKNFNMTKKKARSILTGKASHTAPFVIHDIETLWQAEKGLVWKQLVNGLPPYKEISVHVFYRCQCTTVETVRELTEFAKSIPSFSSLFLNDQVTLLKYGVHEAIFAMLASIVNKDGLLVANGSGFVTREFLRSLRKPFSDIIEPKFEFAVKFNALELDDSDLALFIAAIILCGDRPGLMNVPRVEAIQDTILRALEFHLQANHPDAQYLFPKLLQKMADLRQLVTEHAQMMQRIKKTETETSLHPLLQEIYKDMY
Sequence of Vitamin D3 receptor (Homo sapiens) (P11473 whole entry, looked up): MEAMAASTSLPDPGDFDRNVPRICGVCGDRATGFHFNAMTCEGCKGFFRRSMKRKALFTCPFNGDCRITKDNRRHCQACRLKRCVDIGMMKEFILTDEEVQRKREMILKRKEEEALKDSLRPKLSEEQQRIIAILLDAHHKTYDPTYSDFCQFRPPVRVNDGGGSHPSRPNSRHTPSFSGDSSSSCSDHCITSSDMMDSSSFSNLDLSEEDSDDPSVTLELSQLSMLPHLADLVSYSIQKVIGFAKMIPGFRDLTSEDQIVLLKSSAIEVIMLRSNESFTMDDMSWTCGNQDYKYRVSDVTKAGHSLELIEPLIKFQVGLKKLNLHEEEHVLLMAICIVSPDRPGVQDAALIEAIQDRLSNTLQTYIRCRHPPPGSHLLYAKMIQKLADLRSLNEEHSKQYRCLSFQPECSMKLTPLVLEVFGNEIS

With `CC[C@H]1OC(=O)[C@H](C)[C@@H](O[C@H]2C[C@@](C)(OC)[C@@H](O)[C@H](C)O2)[C@H](C)[C@@H](O[C@@H]2O[C@H](C)C[C@H](N(C)C)[C@H]2O)[C@](C)(O)C[C@@H](C)C(=O)[C@H](C)[C@@H](O)[C@]1(C)O`, the Potency entry in test [1], in test [2], in [5], in test [6], in [8] and in test [9] was “inactive” each time. In addition, the Potency entry in test [10] and in [11] was “inactive” throughout. For the same compound, the compound was called inactive in test [3], in test [4], in [7] and in test [12].
Regarding `CC[C@H]1OC(=O)[C@H](C)[C@@H](O[C@H]2C[C@@](C)(OC)[C@@H](O)[C@H](C)O2)[C@H](C)[C@@H](O[C@@H]2O[C@H](C)C[C@H](N(C)C)[C@H]2O)[C@](C)(O)C[C@@H](C)CN(C)[C@H](C)[C@@H](O)[C@]1(C)O`, the Potency result in test [13], in test [5], in test [8], in [9], in [10] and in [11] was “inactive” in each case. The call in [3], in test [7] and in test [12] was inactive. Besides, the Potency in [6] is 2.9 µM (active).
In the case of `O=C(NC(Cc1cc(=O)[nH]c2ccccc12)C(=O)O)c1ccc(Cl)cc1` (stereo unspecified), the Potency result in test [1], in [2], in test [14], in [13], in test [5] and in test [6] was “inactive” throughout. For the same compound, the Potency result in [8], in test [9], in test [15] and in test [11] was “inactive” in each case. The call in test [3], in test [7] and in test [12] was inactive.
As to `O=C1OC[C@H](Cc2cccc(O)c2)[C@H]1Cc1cccc(O)c1`, the Potency result in test [1], in test [16], in test [14], in test [13], in test [6] and in test [8] was “inactive” throughout. The Potency result in test [9], in test [10] and in test [11] was “inactive” in each case. Besides, the call in test [3], in test [7] and in test [12] was inactive.
As to `O[C@@H](CNC[C@H](O)[C@H]1CCc2cc(F)ccc2O1)[C@@H]1CCc2cc(F)ccc2O1`, the Potency in test [1] is 23.7 µM (active); in [2], 23.7 µM (active); in [14] it was 13.3 µM (active); in [13], 29.8 µM (active); in test [6], 21.3 µM (active); in test [10], 23.7 µM (active). Moreover, the Potency result in test [17], in test [8], in test [9] and in [11] was “inactive” throughout. Besides, the result in [7] and in [12] was inactive.
`CCOc1ncc(F)c(=O)[nH]1`: the Potency result in [1], in test [2], in [13], in [5], in test [6] and in test [8] was “inactive” in each case. Further, the Potency entry in test [9], in test [15] and in [11] was “inactive” in each case. Moreover, the compound was called inactive in [3], in test [4], in test [7] and in test [12].
Consider `CC(C)(C)C(O)/C=C/c1ccc2c(c1)OCO2` (stereo unspecified), for which the Potency result in [1], in [2], in [16], in test [17], in test [5] and in test [8] was “inactive” in each case. The Potency result in test [9], in [10] and in test [11] was “inactive” each time. The compound was classed as inactive in test [18], in [19], in [3], in test [4] and in test [7].
Regarding `CC(CN(CCN(CC(C)OCCO)CC(C)OCCO)CC(C)OCCO)OCCO` (stereo unspecified), the Potency result in [1], in test [16], in test [14], in [5], in test [8] and in [9] was “inactive” in each case. Besides, the Potency result in test [15] and in test [11] was “inactive” each time. Further, the compound was classed as inactive in [3], in test [4], in test [7] and in [12].
Turning to `Oc1ccc2c(c1)Cc1ccccc1-2`, the Potency entry in test [1], in [2], in test [16], in test [14], in [8] and in test [9] was “inactive” in each case. The Potency result in test [11] was “inactive”. For the same compound, the result in test [4], in test [7] and in test [12] was inactive.
As for `CC(C)C(O)C(C)(C)CO` (stereo unspecified), the Potency result in test [1], in test [2], in [14], in test [17], in [13] and in test [5] was “inactive” throughout. Also, the Potency result in test [6], in test [8], in test [9] and in test [11] was “inactive” each time. Besides, the compound was called inactive in test [19], in test [3], in test [4] and in test [7].
With `CCCCOCCOC(=O)c1cccnc1`, the Potency entry in test [1], in test [2], in test [16], in test [13], in test [5] and in [6] was “inactive” in each case. Further, the Potency result in test [8], in [20], in test [15], in test [10] and in test [11] was “inactive” throughout. Besides, the compound was classed as inactive in test [18], in [7] and in [12].
As for `COc1ccc(N)c([N+](=O)[O-])c1`, the Potency entry in test [1], in test [2], in test [16], in test [17], in test [13] and in [6] was “inactive” in each case. Moreover, the Potency entry in [8], in [20], in test [15], in test [10] and in [11] was “inactive” in each case. Also, the compound was classed as inactive in [19], in [3], in test [4], in [7] and in test [12].
In the case of `O=C(O)/C=C/c1ccc(O)c(O)c1`, the Potency entry in test [1], in test [2], in test [17], in [13], in test [6] and in test [8] was “inactive” in each case. Further, the Potency result in test [20], in [15], in test [10] and in test [11] was “inactive” each time. The compound was classed as inactive in test [19], in test [4], in test [7] and in [12].

The values are drawn from PubChem BioAssay (Tox21).
